MCF10A rerep – DNA re-replication induction in MCF 10a cells. MCF 10A DNA re-replication, Hoechst nuclear intensity, 48 h. Potency, µM (titrated, usually from 46.1 µM), for the others: at the highest dose activity, positive = re-replication, actives largely listed as activators. hit rate 2.9% among 350,000. AID 624296; note: potency is the fitted concentration of half-maximal effect; % of control where 0% means no effect; nearly all actives have a fitted effect of over 50% in size
KB-V1 cytotox – kills drug-selected multidrug resistant KB-V1 cells; KB-V1 MDR cells viability, CellTiter-Glo, 72 h; Potency, µM (top dose mostly 46.1 µM), hits mostly cytotoxic; hit rate 3.4% among 400,000; note: potency is the fitted concentration of half-maximal effect; % is set by controls: 0 for no effect and ±100 for the full control effect; nearly all actives have a fitted effect of over 60% in size
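KB-V1 cells (P-gp-expressing MDR subline of KB-3-1) in phenol-red-free DMEM with 10% FBS were exposed to library compounds over a concentration series for 72 h at 37 degrees C. Viability read by CellTiter-Glo luminescence; concentration-effect curves fitted after normalization.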
SW480 rereplic – inducers of DNA re-replication in SW480 colon cancer cells; SW480 DNA re-replication, Hoechst DNA content imaging, 48 h; Potency, µM (highest dose often 46.1 µM), inactives show at the highest dose re-replication activation, hits mostly activators; hit rate 1.8% among 340,000; AID 624297; note: potency is the fitted concentration of half-maximal effect; % of control where 0% means no effect; nearly all actives have a fitted effect of over 55% in size
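Compounds, transferred as 23 nL by pin tool, were incubated with cells for 48 hr; DNA content per nucleus was then quantified by Hoechst staining and fluorescence plate imaging.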
KCNH2 3.1 block – KCNH2 3.1 (human) potassium channel inhibition; hit rate 0.95% among 340,000; U2OS KCNH2 3.1, thallium flux FluxOr; active compounds read low; AID 720553; activity change, % (tested at about 1.8 µM);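 active = maximum activity change below -70%; inconclusive = maximum activity change from -70% to -50%; inactive = maximum activity change above -50%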;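 note: thallium influx rate constant from kinetic fluorescence after stimulation buffer; % is set by controls: 0 for no effect and ±100 for the full control effect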
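FluxOr-based Tl+ influx in U2OS cells transduced with KCNH2 3.1 virus; rate constants normalized to DMSO controls.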
KB-3-1 tox – kills parental KB-3-1 adenocarcinoma cells; KB-3-1 viability, CellTiter-Glo ATP luminescence, 72 h; Potency, µM (titrated, usually from 46.1 µM), most hits filed as cytotoxic; hit rate 1.4% among 400,000; AID 1347075; note: potency is the fitted concentration of half-maximal effect; % is set by controls: 0 for no effect and ±100 for the full control effect; nearly all actives have a fitted effect of over 60% in size
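Cells are dispensed, compounds pinned in, plates held at 37 °C for 72 h, then CellTiter-Glo is added and luminescence read after 10 minutes. Cell line: parental KB-3-1 in phenol-red-free DMEM, 10% FBS.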
KCNH2 WT inh – blocks the wildtype human KCNH2 potassium channel; Q12809; U2OS, BacMam KCNH2, thallium flux FluxOr; active compounds read low; activity change, % at 1.84 µM; hit rate 0.37% among 340,000;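 active = maximum activity change below -70%; inconclusive = maximum activity change between -70% and -50%; inactive = maximum activity change above -50%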; note: % is set by controls: 0 for no effect and ±100 for the full control effect
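U2OS cells were transduced with wild-type KCNH2 virus (2.03 x 10^8 / mL) for 4 h at room temperature, then cultured overnight at 37 C. Thallium flux was read with FluxOr dye. Rate constants were normalized to DMSO controls.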
* hit, by the source's call; i = inactive; ? = inconclusive; . = not tested or not shown; ! = not active in a repeat; [ ] = remark or other dose. Shown are actives, neighbours in structure and some others; about 7.6% of the full set was active somewhere. Unless noted, calls come from the whole dose curve; as a rule, active = well fitted curve in the direction sought with a large enough effect; inconclusive = small, poorly fitted or top-dose-only effect, or another doubt; inactive = no such curve, though single readings can be large; an effect the other way counts as inactive or inconclusive.

SMILES | MCF10A rerep | KB-V1 cytotox | SW480 rereplic | KCNH2 3.1 block | KB-3-1 tox | KCNH2 WT inh
Cc1ccc(Oc2nc(CN3CCOCC3)nc3sc4c(c23)CCC(C)C4)cc1C (configuration not stated) | ? | 15µM* | 5% | 6 | ? | -30
COc1ccc2nc3cc(Cl)ccc3c(C#N)c2c1 | 25% | i | 21µM* | -6 | i | 0
Cc1c(C(=O)NCc2ccccc2C(F)(F)F)sc(=O)n1Cc1ccc(Cl)c(Cl)c1 | . | ? | . | . | i | .
O=C(CSc1ccc(Cl)cc1)Nc1ccc(NC(=O)c2ccco2)cc1 | -8% | i | 7% | -2 | i | 11
O=C(CN1c2ccccc2Sc2ccccc21)NNC(=S)Nc1ccc(Cl)cc1Cl | ? | 13µM* | 0% | -21 | 21µM* | -18
OC(COCc1cccs1)CN1CCN(c2ccccc2Cl)CC1 (configuration not stated) | 12% | i | -6% | -83* | i | 7
O=C(Nc1cccc(Cl)c1)c1csc(COCCO)n1 | . | i | . | . | i | .
Cc1cc(CC(=O)O)n(C)c1C(=O)c1ccc(Cl)cc1 | 30µM*! | i | -53% | -14 | i | 4
O=C(N/N=C/CCc1ccccc1)c1ccc(CN2c3cccc4cccc(c34)S2(=O)=O)cc1 | 2% | i | -6% | -78* | i | 18
O=C(Cn1c(=O)n(CC2CCC(C(=O)NCCc3ccccc3)CC2)c(=O)c2ccccc21)Nc1ccccc1 (configuration not stated) | . | i | . | . | i | .
Cc1ccc2occ(CN3CCN(c4ccccc4)CC3)c(=O)c2c1 | ? | 23µM* | -3% | -3 | i | -27
Cc1ccc(S(=O)(=O)NCc2ccc(N3CCN(C(=O)OC(C)(C)C)CC3)cc2)cc1 | 7% | ? | -5% | 5 | ? | -5
O=C(Cn1c(SCC(=O)Nc2ccc(F)cc2)nc2ccccc21)NCc1ccccc1Cl | . | ? | . | . | i | .
O=C(Nc1ccc(Cl)c([N+](=O)[O-])c1)C(Sc1ccccc1)c1ccccc1 (configuration not stated) | ? | ? | 13% | -29 | 26µM* | -4
O=C(COC(=O)Cc1ccc(F)cc1)NCc1ccco1 | 3% | i | 12µM* | 13 | i | .
O=C(CCl)Nc1cc(-c2ccccc2)nn1-c1ccccc1 | ? | 7.3µM* | ? | 20 | ? | -3
N=C1/C(=C\c2ccc(-c3cc(Cl)cc(Cl)c3)o2)C(=O)N=C2SC=C(c3ccccc3)N12 | 0% | ? | -6% | 3 | i | -1
O=C(Nc1ccc2c(c1)CCC2)c1cc(S(=O)(=O)Nc2ccc(F)cc2)c(Cl)cc1Cl | ? | 18µM* | 13% | -6 | ? | 3
O=c1c2c3c(sc2n(Cc2ccccc2F)c(=O)n1-c1ccc(Cl)cc1)CCCC3 | . | i | . | . | i | .
CN=C(C)c1c(O)c2ccccc2oc1=O | ? | i | -12% | 1 | i | -8
Cc1ccc(Oc2ccc(Cl)cc2NC(=O)c2ccc(F)cc2F)cc1 | 14% | i | -6% | -23 | i | -13
Cn1c(=O)c2c(nc(CN3CCN(c4ccccc4)CC3)n2Cc2ccccc2Cl)n(C)c1=O | ? | 8.2µM* | ? | -1 | ? | -8
CC(CCc1ccccc1)NC(=O)C1CCN(S(=O)(=O)N2CCOCC2)CC1 (configuration not stated) | ? | 21µM* | -3% | 1 | i | 1
COc1cc(C(=O)NC(=S)Nc2ccc(Cl)cn2)cc(OC)c1OC | ? | ? | 18µM* | 2 | i | 2
Cc1cc(C)c(NC(=O)CN)c(C)c1 | ? | i | ? | -18 | i | 14
SMILES | MCF10A rerep | KB-V1 cytotox | SW480 rereplic | KCNH2 3.1 block | KB-3-1 tox | KCNH2 WT inh
CC(C)Cc1nc2oc3c(NCC4CCCO4)ncnc3c2c2c1CCC2 (configuration not stated) | ? | 10µM* | -4% | -1 | ? | -7
COCCCNC(=O)[C@H](CSCc1ccccc1)N1Cc2ccccc2C1=O | -9% | i | ? | -8 | i | -17
COC(=O)[C@]1(C)N[C@H](CN(C)C(=O)COc2ccccc2)[C@@H]2C(=O)N(C)C(=O)[C@@H]21 | -11% | ? | -41%[9.22 µM] | 6 | i | 0
O=S(=O)(Nc1ccc(F)cc1Cl)c1ccc(-c2cnc(C3CC3)o2)cc1 | 1µM* | 1.5µM* | ? | -3 | 1.2µM* | 20
CN(C)c1ccc(/C=C/c2ccnc3c2ccc2ccccc23)cc1 | . | ? | . | . | i | .
COc1ccc(-c2cc(=O)oc3cc4occ(C)c4cc23)cc1 | ? | ? | ? | 9 | i | -5
Cc1cccc(Nc2nc(N)nc(CN3CCN(Cc4ccc5c(c4)OCO5)CC3)n2)c1 | 8% | 15µM* | -1% | -110* | i | -26
Cc1ccc(Cl)cc1NC(=O)CSc1nc2c(c(=O)[nH]1)CN(Cc1ccccc1)CC2 | . | i | . | . | i | .
COc1ccc(-c2cn(Cc3ccc4ccccc4c3)nn2)cc1 | -21% | i | -16% | -4 | i | -9
COc1ccc(/C=N/NC(=O)c2cc(-c3ccccc3OC(C)C)nc3ccccc23)cc1CN1CCOCC1 | 8.2µM* | ? | 27% | 3 | i | -7
COc1cc2c(cc1OC)C(C)N(C(=O)c1c(C)noc1C)CC2 (configuration not stated) | 9.2µM* | ? | ? | ? | ? | 1
CCN(CC)S(=O)(=O)c1cc([N+](=O)[O-])ccc1NNC(=O)Nc1ccc(Cl)c(Cl)c1 | ? | ? | 27% | 0 | 5.8µM* | 7
O=C(CN(Cc1cccs1)C(=O)CN1C(=O)COc2ccccc21)NCc1ccco1 | -5% | 13µM* | -2% | 14 | i | -6
Cc1ccc(C(O)CN2C3=NCCN3c3ccccc32)cc1 (configuration not stated) | ? | i | -1% | -8 | i | 33
COc1ccc(C2(C(=O)NC3CCCCC3)CCOCC2)cc1OC | ? | i | 1% | 17 | i | 12
Nc1nc(SCC(=O)O)[nH]c(=O)c1NC(=O)c1ccco1 | 2% | ? | -4% | -11 | i | -3
O=C1CC(c2ccccc2F)c2cc3c(cc2N1)CCC3 (configuration not stated) | -2% | 13µM* | -6% | 21 | 8.2µM* | 11
COc1ccc(NC(=O)CSc2ccc3ccccc3c2)cc1S(=O)(=O)N1CCCCC1 | ? | ? | 4% | -14 | ? | 12
CCOc1cc(C(=O)N(Cc2nc(-c3ccc(C)cc3)no2)C(C)C)cc(OCC)c1OCC | . | i | . | . | i | .
